Experiment [1] deals with Human papillomavirus type 1a protein E7 (residues 44-93). Put plainly: HPV1a E7 fragment binders on microarrays, primary screen, biochemical, small-molecule microarray, residues 44-93, 635 nm fluorescence (AID 1108).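 Further: E7 fragment applied at 1 µg/mL in TBST for 1 h at 4 C; score combines spot fluorescence with its signal to noise ratio.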 Particulars: small-molecule microarray binding, fluorescence 635 nm; higher = more signal.
Experiment [2] can be described thus: modulators of HCV replicon luciferase signal, primary screen, HCV replication inhibitor project, Huh7 cells, luciferase reporter (AID 1109).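 Further: huh7 hepatoma cells harbouring a luciferase neomycin HCV replicon reporter; luciferase luminescence as measure of HCV replicon replication; test concentration not given here.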 Particulars: 48 h, higher = more signal. For orientation: A replicon is a self-replicating genome or part of one, used to study replication in cells.
The target of experiment [3] is Left-right determination factor 2 (Homo sapiens) (UniProt O00292). Description: LEFTY2 binders on small-molecule microarrays, primary screen, biochemical, small-molecule microarray, 635 nm fluorescence scan (AID 1110). Particulars: LEFTY2 binding, higher = more signal.
Experiment [4] deals with Calmodulin-1 (Homo sapiens) (UniProt P0DP23). Description: CALM1 binders on microarrays, EGTA buffer, profiling panel, biochemical, small-molecule microarray, Cy5-labelled CALM1 (AID 1111).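 Further: labelled calmodulin applied in Tris saline Tween buffer holding calcium plus EGTA and DTT.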 Particulars: Cy5-CALM1 binding fluorescence, higher = more signal.
Experiment [5] has the same target. Description: calcium-bound CALM1 binders on microarrays, profiling panel, artefact control for SMM control-protein annotation, biochemical, small-molecule microarray, Cy5-labelled CALM1, plus calcium (AID 1112).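 Further: score merges spot fluorescence with signal to noise from triplicate slides.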 Particulars: Cy5-CALM1 binding fluorescence, higher = more signal.
Experiment [6] in a line: small-molecule microarray binders of probe aWnt5a, primary screen, biochemical, biotinylated probe, 635/667 nm fluorescence (AID 1113).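 Further: score merges 667 nm fluorescence intensity with signal-to-noise per printed feature.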 Particulars: higher = more signal.
Experiment [7] in a line: small-molecule microarray binders of probe aShh, primary screen, biochemical, biotinylated probe, 635/667 nm fluorescence (AID 1114).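 Further: probe is biotin-labelled aShh protein from a stem cell growth factor screen; measures binding of labelled protein to compounds printed on the slide; score merges feature fluorescence at 667 nm with signal-to-noise.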 Particulars: higher = more signal.
Experiment [8] is described as follows: small-molecule microarray binders of probe aNog, primary screen, biochemical, biotinylated probe, 635/667 nm fluorescence (AID 1115).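 Further: probe is biotinylated aNog protein used at 0.15 µg/mL for 1 h at 4 C; z-score combines 667 nm fluorescence of each spot with its signal to noise.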 Particulars: higher = more signal.
In experiment [9] the target is Torsin-1A-interacting protein 1 (Homo sapiens) (UniProt Q5JTV8). Description: LAP1 binders from COS7 cell lysate, primary screen, small-molecule microarray, 635/667 nm fluorescence (AID 1116). Particulars: COS7-hLAP1 lysate binding, 635 nm fluorescence, higher = more signal.
The target of experiment [10] is Alpha-bungarotoxin (Bungarus multicinctus) (UniProt P60615). Put plainly: alpha-bungarotoxin binders on microarray, profiling panel, artefact control for SMM control protein annotation, biochemical, small-molecule microarray, Alexa647 label, 635/667 nm fluorescence (AID 1117). Particulars: alpha-BTX-A647 binding fluorescence, higher = more signal.
In experiment [11] the target is Albumin (Bos taurus) (UniProt P02769). Description: bovine serum albumin binders on microarray, profiling panel, artefact control for SMM control protein annotation, biochemical, small-molecule microarray, Alexa647 label, 635/667 nm fluorescence (AID 1118).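 Further: score merges 667 nm emission intensity and signal-to-noise per printed compound spot.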 Particulars: BSA-A647 binding, fluorescence 635 nm, higher = more signal.
Experiment [12] is described as follows: small-molecule microarray binders of probe aXIP, primary screen, biochemical, NeuroSMM set, 635/667 nm fluorescence (AID 1119).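 Further: probe is the protein aXip251-270 applied at 1 µg/mL to compound-printed slides; binding of probe to printed compounds measured as 667 nm fluorescence plus signal to noise.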 Particulars: higher = more signal, called active from +8 up or from −8 down.
Experiment [13] is described as follows: small-molecule binders of probe aNOTCH3, primary screen, biochemical, small-molecule microarray, 635/667 nm fluorescence (AID 1120).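 Further: probe is a biotin-tagged antibody raised against NOTCH3 rather than NOTCH3 protein; score merges spot fluorescence near 667 nm with spot signal to noise.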 Particulars: higher = more signal.
The nature of experiment [14]: small-molecule binders of probe aNOTCH2, primary screen, biochemical, small-molecule microarray, 635/667 nm fluorescence (AID 1121).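 Further: score merges feature fluorescence read at 667 nm with its signal to noise.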 Particulars: higher = more signal.
Experiment [15] addresses Carbonic anhydrase 2 (Homo sapiens) (UniProt P00918). Description: CAII small-molecule binders, profiling panel, biochemical, small-molecule microarray, Alexa647-labelled CAII (AID 1122). Particulars: CAII-A647 binding fluorescence, higher = more signal.
The nature of experiment [16]: COS7 lysate on small-molecule microarray, probe aHis, 635 nm (AID 1123).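 Further: z-score combines 667nm fluorescence intensity with signal-to-noise per printed compound spot.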 Particulars: COS7 cell lysate, fluorescence, higher = more signal.
Experiment [17] is described as follows: compound binding in COS7 lysate, probe aLAP1, primary screen, cell lysate, small-molecule microarray (AID 1124).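 Further: lysate comes from COS7 cells expressing LAP1 and is applied at 0.3 µg/mL; score merges spot fluorescence near 667 nm with signal-to-noise over triplicate slides.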 Particulars: probe aLAP1, fluorescence, higher = more signal.
For experiment [18], the system named is Sam68 (KHDRBS1). Description: Sam68 small-molecule binders, primary screen, biochemical, small-molecule microarray, 635 nm fluorescence (AID 1125).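 Further: score merges 667 nm channel intensity with signal to noise over triplicate slides.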 Particulars: small-molecule microarray binding, higher = more signal.
In experiment [19] the test system is Chordin-like protein 2 (CHRDL2). Description: CHRDL2 small-molecule binders, primary screen, biochemical, small-molecule microarray, 635 nm fluorescence (AID 1126).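 Further: printed compound slides probed with Chrdl2 protein at 4 µg/mL for 1 h at 4 C; score merges 667 nm emission intensity with signal to noise over three replicate slides.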 Particulars: small-molecule microarray binding, fluorescence 635 nm; higher = more signal.
Experiment [20] addresses Concanavalin-A (Canavalia ensiformis) (UniProt P02866). Put plainly: ConA small-molecule binders, primary screen, artefact control for SMM control protein annotation, biochemical, small-molecule microarray, Alexa647 label, 635 nm (AID 1127).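 Further: z combines 667 nm emission intensity with signal-to-noise across three replicate slides.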 Particulars: ConA-A647 binding fluorescence, higher = more signal.

The source made the active and inactive calls.

Sequence of Left-right determination factor 2 (Homo sapiens) (O00292 whole entry, looked up): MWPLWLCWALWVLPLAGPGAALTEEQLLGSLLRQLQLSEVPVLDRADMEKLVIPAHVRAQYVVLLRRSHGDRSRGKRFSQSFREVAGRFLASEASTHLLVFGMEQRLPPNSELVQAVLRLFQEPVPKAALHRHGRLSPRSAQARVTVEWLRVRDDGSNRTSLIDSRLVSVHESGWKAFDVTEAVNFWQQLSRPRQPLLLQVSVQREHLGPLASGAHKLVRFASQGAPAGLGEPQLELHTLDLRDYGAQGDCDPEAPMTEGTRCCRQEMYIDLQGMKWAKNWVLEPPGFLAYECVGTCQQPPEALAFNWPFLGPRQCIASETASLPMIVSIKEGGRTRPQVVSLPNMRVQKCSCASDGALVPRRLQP
Sequence of Concanavalin-A (Canavalia ensiformis) (P02866 whole entry, looked up): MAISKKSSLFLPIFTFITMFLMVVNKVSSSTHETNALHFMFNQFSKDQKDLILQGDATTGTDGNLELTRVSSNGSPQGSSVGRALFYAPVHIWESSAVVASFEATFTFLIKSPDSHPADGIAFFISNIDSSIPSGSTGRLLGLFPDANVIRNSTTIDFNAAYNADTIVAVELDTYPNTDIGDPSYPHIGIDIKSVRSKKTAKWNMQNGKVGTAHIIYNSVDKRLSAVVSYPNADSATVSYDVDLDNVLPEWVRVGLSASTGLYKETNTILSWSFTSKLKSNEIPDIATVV
Sequence of Torsin-1A-interacting protein 1 (Homo sapiens) (Q5JTV8 whole entry, looked up): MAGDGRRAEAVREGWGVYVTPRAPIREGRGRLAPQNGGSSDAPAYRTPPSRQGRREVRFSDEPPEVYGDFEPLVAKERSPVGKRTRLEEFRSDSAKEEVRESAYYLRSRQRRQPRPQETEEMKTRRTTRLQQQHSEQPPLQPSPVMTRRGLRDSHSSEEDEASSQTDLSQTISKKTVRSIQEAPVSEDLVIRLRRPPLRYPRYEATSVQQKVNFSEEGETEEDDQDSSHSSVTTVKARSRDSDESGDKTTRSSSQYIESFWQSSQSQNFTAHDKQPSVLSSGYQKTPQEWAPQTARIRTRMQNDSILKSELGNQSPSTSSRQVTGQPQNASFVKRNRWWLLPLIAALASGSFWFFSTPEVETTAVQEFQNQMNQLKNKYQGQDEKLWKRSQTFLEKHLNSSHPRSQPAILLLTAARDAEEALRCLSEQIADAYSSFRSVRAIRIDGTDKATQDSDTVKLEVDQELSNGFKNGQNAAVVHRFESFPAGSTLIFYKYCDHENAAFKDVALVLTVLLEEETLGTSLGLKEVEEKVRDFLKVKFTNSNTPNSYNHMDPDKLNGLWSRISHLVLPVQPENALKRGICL
Sequence of Albumin (Bos taurus) (P02769 whole entry, looked up): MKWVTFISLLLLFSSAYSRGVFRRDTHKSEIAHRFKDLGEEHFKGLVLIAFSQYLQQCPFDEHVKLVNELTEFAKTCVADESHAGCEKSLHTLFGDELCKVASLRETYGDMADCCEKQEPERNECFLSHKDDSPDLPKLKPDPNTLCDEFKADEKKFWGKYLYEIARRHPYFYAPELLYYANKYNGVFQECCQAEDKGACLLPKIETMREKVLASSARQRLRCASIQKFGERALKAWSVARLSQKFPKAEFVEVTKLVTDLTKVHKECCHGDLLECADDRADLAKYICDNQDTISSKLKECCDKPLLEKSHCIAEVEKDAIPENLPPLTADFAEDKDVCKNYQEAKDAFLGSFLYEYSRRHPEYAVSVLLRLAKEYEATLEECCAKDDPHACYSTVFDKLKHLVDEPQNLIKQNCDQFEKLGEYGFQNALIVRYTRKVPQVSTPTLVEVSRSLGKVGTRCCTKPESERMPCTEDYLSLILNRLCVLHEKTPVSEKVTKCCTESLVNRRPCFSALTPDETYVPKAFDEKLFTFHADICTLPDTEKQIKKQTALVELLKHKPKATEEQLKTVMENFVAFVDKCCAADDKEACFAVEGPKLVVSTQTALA
Sequence of Alpha-bungarotoxin (Bungarus multicinctus) (P60615 whole entry, looked up): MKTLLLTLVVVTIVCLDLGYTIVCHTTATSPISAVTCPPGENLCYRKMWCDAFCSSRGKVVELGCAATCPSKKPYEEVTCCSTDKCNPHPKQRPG

Regarding `CCOC(=O)C[C@H]1[C@H](OC(=O)c2ccc(C(=O)c3ccccc3)cc2)[C@@H](NC(=O)C2CCCCC2)c2cc(OCCCO)ccc2N1C(=O)Cc1ccc(OC)cc1`, the composite z-score in [1] was 0.773; in experiment [3] it was 0.0258; in experiment [4] it was 1.13; in experiment [5] it was 0.304; in [6] it was -0.0907; in experiment [7], -0.0769. The composite z-score in experiment [8] is -0.0597; in experiment [9], 0.602; in experiment [10], 0.237; in experiment [11], 0.442; in experiment [13], 0.18; in [14], 0.208. The composite z-score was found to be 0.106 in experiment [15]; 0.954 in experiment [16]; 1.04 in [17]; 0.693 in experiment [18]; 0.386 in experiment [19]; 0.312 in [20]. Also, the z-score in experiment [2] is -1.96. Also, the composite Z-score in experiment [12] was 0.442 (inactive).
As to `O=C1O[C@@H](c2ccccc2)[C@@H](c2ccccc2)N2[C@@H](c3ccc(O)cc3)[C@]3(C(=O)Nc4ccc(C#CC5=CCCCC5)cc43)[C@@H](C(=O)Nc3nc4ccccc4s3)[C@H]12`, the composite z-score is 1.4 in experiment [1]; 1.25 in experiment [3]; 1.48 in experiment [4]; -0.18 in [5]; 0.428 in [6]; 0.368 in experiment [7]. The composite z-score in [8] came to 2.02; in [9] it was 0.825; in [10], 1.87; in [11] it was 0.787; in experiment [13] it was 0.887; in [14], 0.47. The composite z-score was determined as 0.58 in experiment [15]; 2.03 in experiment [16]; 0.784 in [17]; 1.29 in experiment [18]; 0.842 in experiment [19]; 1.1 in [20]. In experiment [2], the z-score was -0.99. Moreover, the composite Z-score in [12] was -0.199 (inactive).
Turning to `CC(C)(C)N1CC=CC23O[C@@H]4C=CCCOC(=O)C4[C@H]2C(=O)N(CCCO)[C@@H]3C1=O` (stereo not given in full), the composite z-score was -0.371 in [1]; -0.611 in experiment [3]; -0.801 in experiment [4]; -0.97 in [5]; -0.172 in [6]; -0.0769 in experiment [7]. Further, the composite z-score is -0.118 in experiment [8]; 0.0642 in [9]; -1.39 in [10]; -2.01 in [11]; -0.222 in experiment [13]; -0.177 in experiment [14]. Besides, the composite z-score in [15] is 0.405; in [16], -0.552; in experiment [17], -0.0817; in experiment [18], -1.76; in [19], -0.487; in experiment [20], -3.17. In experiment [2], this molecule came in with a z-score of -1.17. In experiment [12], the composite Z-score is 0.494 (inactive).
Consider `CO[C@H]1O[C@H](CO)[C@@H](OC(=O)Nc2cccc(F)c2)[C@H](OC(=O)Nc2ccc3c(c2)OCO3)[C@H]1OC(=O)Nc1ccc2c(c1)OCO2`, for which the composite z-score was 1.12 in experiment [1]; 0.0115 in experiment [3]; 0.67 in experiment [4]; -0.957 in [5]; -0.0735 in experiment [6]; 0.0469 in experiment [7]. Moreover, the composite z-score in experiment [8] was 0.201; in experiment [9], 3.02; in [10], 0.972; in [11], 0.445; in experiment [13], 0.0225; in experiment [14], -0.0508. Moreover, the composite z-score in experiment [15] turned out to be 0.728; in experiment [16] it was 2.23; in experiment [17], 0.315; in experiment [18], 1.3; in experiment [19], 0.163; in experiment [20] it was 0.731. The molecule also came in with a z-score in [2] of -1.37. The composite Z-score in [12] is 0.859 (inactive).
In the case of `C[N+](C)(C)CCCCCCNC(=O)[C@@H]1C[C@@H]2C(=O)NCC(=O)N2[C@@H]1c1cccc(OCCO)c1`, the composite z-score in experiment [1] is 0.891; in experiment [3] it was 0.695; in experiment [4], 0.21; in experiment [5], -0.359; in experiment [6], -0.18; in experiment [7], -0.333. Further, the composite z-score in experiment [8] was -0.0317; in experiment [9], 0.602; in [10] it was 1.96; in [11], -0.205; in experiment [13] it was -0.0338; in [14] it was -0.14. Also, the composite z-score in experiment [15] is 0.656; in experiment [16], 1.1; in experiment [17], -0.426; in experiment [18], 0.73; in experiment [19], 1.31; in experiment [20], 1.15. Moreover, the z-score in [2] is 1.99. For the same molecule, in experiment [12], the composite Z-score was 0.605 (inactive).

The values are drawn from PubChem BioAssay.
